Results on 51 molecules are retold here after ChEMBL document CHEMBL4513216, “Probing the Open Global Health Chemical Diversity Library for Multistage-Active Starting Points for Next-Generation Antimalarials” (ACS Infect Dis, 2020).

Molecules are shown by their SMILES. Hit rate of the full screen: of about 69,000 compounds, about 8,600 (12%) showed an effect of 50% or more. The entries come from a sample that favours strong results as a whole.

The test system of this experiment is Plasmodium berghei. The experiment is described as follows: Screen against P. berghei liver stage (PbLuc), transformed with Luciferase, at 10uM. The format is functional, HepG2. As to conditions: tested at 10 uM.
As to `CCc1ccsc1C(=O)N1CCCN(Cc2nccn2CC)CC1`, the INHIBITION is recorded as 30.65%.
Turning to `COc1ccc(F)c(-c2ccnc(N)c2)c1`, the INHIBITION is recorded as 1.95%.
Regarding `O=C(c1cnccn1)N1CC2(CCN(Cc3ccsc3)C2)C1`, the INHIBITION worked out at 23.3%.
The result for `OC[C@H]1CN(C2Cc3ccccc3C2)C[C@H]1CN1CCC(O)CC1` reads 29.4%; that for `CCN1CCC(NC(=O)CN2CCCCC2Cn2cncn2)CC1` (stereo unspecified), -36.1%.
Under `N#Cc1ccc(N2CCN(c3ccc4nncn4n3)CC2)nc1` stands -23.4%; under `O=C(c1ccoc1)N1CCc2ncc(Cn3cccn3)n2CC1`, -3.33%; under `COCCS(=O)(=O)N(Cc1cscn1)c1ccccc1`, 22.8%.
The result for `Cc1cc(Nc2cnccn2)nc(C2CCCN(CCO)C2)n1` (stereo unspecified) reads 1.62%.
For `CCc1[nH]c2c(CNc3nccc(N)n3)cc(F)cc2c1C`, the INHIBITION came to 55.4%.
`O=C(NC1CC1)N1Cc2[nH]nc(COc3cccnc3)c2C1`: the INHIBITION is -4.02%.
Regarding `CC1(C)OC(=O)N(CCCC(=O)c2ccc(F)cc2)C1=O`, the INHIBITION is -4.12%.
The result for `CN(c1ncc(C(=O)NCc2ccccc2)c(N)n1)C1CCCCC1` reads 63.6%; that for `Cc1cc(NC(=O)C(C)Nc2cccc(COCc3ccco3)c2)on1` (stereo unspecified), 39.5%; that for `NCc1cnn(-c2ccccc2C(=O)NCc2ccncc2)c1`, 17.1%.
Under `Cc1ccc(S(=O)(=O)N(CC2CCOC2)C2CC2)cc1N(C)C` (stereo unspecified) stands 17.1%; under `O=C1NC2(CCN(Cc3ccoc3)CC2)CC1c1ccncc1` (stereo unspecified), 32.4%.
On to `CN(C)c1ncccc1CNS(=O)(=O)c1cc(F)cc(F)c1`, for which the INHIBITION is -10.1%.
With `CCc1cc(N[C@H](C(N)=O)C(C)C)n2nc(C)c(C)c2n1`, the INHIBITION is reported as 16.3%.
Under `O=S(=O)(c1cccnc1)N1C[C@H]2CC[C@@H](C1)N(Cc1ccccc1)C2` stands 18.6%.
Under `c1cnn(CCNCc2cnc(N3CCCC3)nc2)c1` stands -1.04%.
The result for `CCOC(=O)c1cnn(-c2cc(Oc3cc(C)ccc3C)ncn2)c1N` reads 18.6%; that for `COCC(=O)Nc1ccc(Sc2nncn2C)c(Cl)c1`, 31.7%; that for `Cc1ccc(F)cc1S(=O)(=O)NCc1cccnc1N(C)C`, 49.3%.
As to `Cc1nn(C)c(Cl)c1C1CCCN1Cc1ccccn1` (stereo unspecified), the INHIBITION amounted to 8.64%.
With `OC(CN1CCN(CC2CCCCC2)CC1)c1ccccc1` (stereo unspecified), the INHIBITION worked out at 93.8%.
For `CC(C)(C)c1ncc(CNc2ccccc2SCCC(N)=O)s1`, the INHIBITION is given as 83.4%.
Under `O=C(Nc1nc2c(s1)CN(S(=O)(=O)C1CC1)CC2)c1cccc(Cl)c1` stands 26%; under `CC(=O)N1CCCC2(CCN(c3ccccc3)C2=O)C1` (stereo unspecified), 2.58%.
Under `COCC(C)NC(=O)CN1CCCC1` (stereo unspecified) stands -9.39%.
Under `CCc1nc2c(s1)C(N(C)C(=O)c1csnn1)CCC2` (stereo unspecified) stands 68%.
As for `CNc1ccc(C(=O)N(C)Cc2ccc3ccccc3n2)cn1`, the INHIBITION was 69.7%.
Under `Cc1csc(CN2CCC3(CC2)COC(COCC2CC2)C3)n1` (stereo unspecified) stands 43%; under `Nc1nnc(CCNc2ncnc3c2CCN(C(=O)C2CC2)C3)s1`, -10.2%.
Under `CN(Cc1ccc(Cl)s1)C(=O)c1ccccc1OCC(N)=O` stands -93.8%.
Under `CC(C)C(NC(=O)NCc1cccnc1N(C)C)c1cccs1` (stereo unspecified) stands 17.5%; under `Cc1noc(CNc2ccc(OC(F)F)cc2OC(F)F)n1`, -29.9%; under `O=C(O)C1CCCN1c1nc(-c2ccc(Cl)c(Cl)c2)cc(C(F)(F)F)n1` (stereo unspecified), 80.5%.
With `CCOCCNC(=O)c1cnc(Sc2nccn2C)c(Cl)c1`, the INHIBITION came to 50.8%.
For the molecule `COc1ccc(Cn2nnnc2SCC2CCCN(C)C2)cc1` (stereo unspecified), the INHIBITION is reported as 40.5%.
Take `CC(C)(NCCCOc1ccc(C#N)cc1)c1nccs1`: the INHIBITION was determined as 53.8%.
Under `CN1CCCC1CNC(=O)CCCOc1ccc(Cl)cc1` (stereo unspecified) stands 24.665%.
Under `CN(C)C(=O)c1cc2ncc(C(=O)NC3CC3)cc2n1C` stands 2.59%; under `Cc1nc(CN2CCC3(CCN(Cc4cnn(C)c4)C3)C2=O)cs1` (stereo unspecified), 25.3%; under `Cc1nc(CN(C)Cc2csc(-c3cccs3)n2)co1`, 15.7%.
Under `CC(NC(N)=O)C(=O)NCc1ccc(Br)c(F)c1` (stereo unspecified) stands -31.1%; under `O=C(c1ccsc1)N1C[C@@H]2CCN(c3cccnc3)C[C@@H]2C1`, 77.7%; under `Cc1nc(C)c(C(=O)N2CCCC(C(=O)c3nccn3C)C2)s1` (stereo unspecified), 36.6%.
Consider `Cc1cccc(CS(=O)(=O)CC(O)Cn2cccn2)c1` (stereo unspecified), for which the INHIBITION was 15.5%.
Regarding `Cc1cnn(CCNCC(O)c2ccc(S(C)(=O)=O)cc2)c1` (stereo unspecified), the INHIBITION was 12.6%.
Under `CN1N=C(C(=O)N(Cc2ccco2)C2CCCC2)CCC1=O` stands 46.1%.
